SNCA viab count – counter-screen for SNCA expression inhibitors: cell viability; HEK-293-SNCA-luc viability, GF-AFC fluorescence, 24 h; Potency, µM (titrated, usually from 57.1 µM), without a hit: top-dose activity change, negative = cytotoxicity, usual class: cytotoxic; 150,000 compounds, 0.12% hits; AID 1671193;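 also: potency is read from the fitted curve at half-maximal effect; 0% = DMSO-treated cells and -100% = medium-only wells without cells; nearly all actives have a fitted effect of over 30% in size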
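Cytotoxicity counterscreen: after 24 h compound treatment of genome-edited SNCA-luciferase HEK-293 cells, live-cell protease substrate GF-AFC read by fluorescence after 30 min; activity scaled between DMSO (0%) and medium-only (-100%), curves Hill-fitted.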
IP6K1 inhibitor – blocks human inositol hexakisphosphate kinase 1 | Q92551 | IP6K1 kinase, ADP-Glo luminescence, 2 h; active compounds read low | activity change, % (series mostly up to about 58 µM) | 140,000 compounds, 0.81% hits | AID 1645851; in the data active = activity change below about -25%; also: % is scaled to controls: 0 for no effect and ±100 for the full control effect
Target sequence (Q92551 whole entry, looked up): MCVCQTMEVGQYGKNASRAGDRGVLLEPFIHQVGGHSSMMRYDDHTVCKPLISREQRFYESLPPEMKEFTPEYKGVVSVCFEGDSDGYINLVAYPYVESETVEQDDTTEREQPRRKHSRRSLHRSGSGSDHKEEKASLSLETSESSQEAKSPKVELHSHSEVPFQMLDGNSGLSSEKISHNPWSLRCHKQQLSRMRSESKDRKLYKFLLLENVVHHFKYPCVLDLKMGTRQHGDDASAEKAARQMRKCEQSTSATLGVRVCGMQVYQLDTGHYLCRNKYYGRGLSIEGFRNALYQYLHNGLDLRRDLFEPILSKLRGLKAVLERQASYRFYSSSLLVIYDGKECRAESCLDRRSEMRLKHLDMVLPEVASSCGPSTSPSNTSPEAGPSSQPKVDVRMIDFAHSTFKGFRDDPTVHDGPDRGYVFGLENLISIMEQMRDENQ
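ADP-Glo luminescence measures ADP made by human IP6K1 during a 2 h RT reaction with ATP/IP6 (mix at 1.3 mM/130 uM); top library doses 57.5 and 19.1 uM final.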
SNCA expr inh – inhibitors of alpha-synuclein (SNCA) gene expression. HEK-293 SNCA-luciferase knock-in, luminescence, 24 h. Potency, µM (top dose mostly 57.2 µM), without a hit: top-dose activity change, negative = inhibition, most hits filed as inhibitors. 140,000 compounds, 0.17% hits;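 also: potency is read from the fitted curve at half-maximal effect; plate controls were DMSO cells for no effect and cell-free wells for full effect; nearly all actives have a fitted effect of over 45% in size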
KDM5B inhibitor – KDM5B demethylase inhibition | KDM5B demethylase, FDH-coupled NADH fluorescence (FDH is formaldehyde dehydrogenase) | Q9UGL1 | Potency, µM (series often up to 57.7 µM), most hits filed as inhibitors | 220,000 compounds, 2.6% hits; also: potency is read from the fitted curve at half-maximal effect; 0% is about no effect; nearly all actives have a fitted effect of over 70% in size
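KDM5BΔAP (200 nM final) in 50 mM HEPES pH 7.5, 0.01% Tween-20 was preincubated 10 min at RT with compound over a concentration range. Substrate mix (H3K4me3 12.5 µM, α-KG 25 µM, Fe²⁺, ascorbate, NAD⁺, FDH) was added, and NADH fluorescence change over 30 min gave dose-response curves.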
* = called active by the depositor; i = inactive; ? = inconclusive; · = no result shown; [ ] = dose if it differs, or a comment. The list is not random: actives were taken first. Their share in the collection is about 3%. Unless noted, calls follow the shape of the dose curve; as a rule, active = well fitted curve in the direction sought with a large enough effect; inconclusive = small, poorly fitted or top-dose-only effect, or another doubt; inactive = no such curve, though single readings can be large; an effect the other way counts as inactive or inconclusive.

SMILES	SNCA viab count	IP6K1 inhibitor	SNCA expr inh	KDM5B inhibitor
CC1(COc2ccc3[nH]ccc3c2)COc2ccc(C(=O)Nc3cccnc3)cc2N1 (stereo unspecified)	-10%[87.6 µM]	-21	-28%[87.6 µM]	35µM*
COc1ccccc1-c1ccc(CN2CCCCC2C(=O)NCCc2ccccc2)cc1 (stereo unspecified)	-7%	-2	?	·
COc1ccc(-c2ccc3nnc(CNC(=O)c4cccn4C)n3n2)cc1	7%	-7	37%	28µM*
COc1cccc(C(=O)N2CC(Oc3cccc(-c4nc(-c5ccccc5)no4)c3)C2)c1	-1%	-3	19%	i
O=C(Cc1c[nH]c2ncc(-c3ccccc3C(F)(F)F)cc12)N1CCOCC1	-8%[87.6 µM]	-7	5%[87.6 µM]	?
CN1[C@@H](CCC(=O)N2CCc3ccccc32)CNC(=O)[C@@H]2[C@H]1CCN2Cc1cccs1	-11%	4	7%	i
CNc1nc2c(s1)C(c1cccc(F)c1)CC(=O)N2 (stereo unspecified)	-12%	-67*	?	28µM*
COCCNc1ccc(-c2noc([C@@H]3CCCN3Cc3cc(OC)c(OC)c(OC)c3)n2)cn1	-18%	14	22%	?
O=[N+]([O-])c1ccc2c(c1)S(=O)(=O)C=C2	?	·	5µM*	·
Cc1cc(=O)oc2c(C=O)c(O)ccc12	2%	-12	·	·
Cc1noc(C)c1-c1cc(-c2ccccc2C(F)(F)F)cn2cncc12	-15%[87.6 µM]	-7	11%[87.6 µM]	40µM*
COc1ccc(-c2ccc3nnc(CNC(=O)c4cccc(C#N)c4)n3n2)cc1	-8%	15	7%	28µM*
Cc1ccc(OCc2nc(C3CCN(C(=O)NCc4ccccc4)C3)no2)cc1 (stereo unspecified)	1%	-1	3%	·
CN(C)c1ccc(CN2CCC[C@H]2c2nc(-c3ccnc(N4CCC(C(N)=O)CC4)c3)no2)cc1	-1%	21	7%	?
COc1ccc2cc(C3CN(CCC(=O)NC(C)(C)C)CCO3)ccc2c1 (stereo unspecified)	2%	22	120%	?
O=C(NCc1cccs1)c1noc(-c2ccc(F)cc2)n1	4%	-12	60%	i
Fc1cccc(CN2CCNc3cnc(OCc4cccnc4)cc3C2)c1	4%[87.6 µM]	-17	-19%[87.6 µM]	?
CCC(C)C(=O)Nc1c(C(=O)OC)n(CC2CCCO2)c2ncc(NC(C)CCO)cc12 (stereo unspecified)	28%	-3	-12%	6.3µM*
Cn1c(=O)c2ccnn2c2ccc(C(=O)Nc3ccc(N4CCOCC4)cc3)cc21	-8%	-7	11%	i
COCCNc1ncc(-c2ccc(O)c(OC)c2)c2c1OCC2	0%[87.6 µM]	28	64%[87.6 µM]	35µM*
O=C1CO[C@H]2CCN(Cc3ccncc3Cl)CC[C@@H]2N1c1ccccc1	-4%[87.6 µM]	-7	-15%[87.6 µM]	?
Cc1nn(-c2ccc(C(F)(F)F)cc2)c(C)c1[C@@H]1C=C[C@@H](NC(=O)c2ccc(N(C)C)cc2)C1	-3%	10	15%	32µM*
O=C(Nc1ccc(Cl)cc1Cl)N1CCc2[nH]c3ccc(F)cc3c2C1	?	-8	-9%	32µM*
Cc1ccccc1Nc1nc(C(=O)NCc2ccccc2)cs1	·	·	·	i
O=C(c1ccc(-c2ccc(N3CCCCCC3)nc2)cc1)N1CCCC1	-24%	2	-17%	25µM*
SMILES	SNCA viab count	IP6K1 inhibitor	SNCA expr inh	KDM5B inhibitor
COc1cccc(-c2cn3cc(C(=O)N(C)C)nc3s2)c1	-5%[87.6 µM]	5	?	·
Cc1cc(-c2cc3c(cn2)CN(Cc2ccccc2F)CCN3)ccn1	-23%[87.6 µM]	-7	79%[87.6 µM]	35µM*
C1CC(COCCc2noc(C3CNC3)n2)CCO1	4.5µM*	0	?	?
Cc1c(CN2CCCC(C(=O)Nc3cccc(-c4cc5ccccc5[nH]4)c3)C2)cnn1C (stereo unspecified)	?	-7	?	28µM*
COc1ccc(-c2ccc3nnc(CNC(=O)c4cc(Cl)ccc4OC)n3n2)cc1	6%	-9	15%	i
CN(C)C(=O)c1nc(-c2cccc(C(F)(F)F)c2)c2ccccn12	-15%[87.6 µM]	0	11%[87.6 µM]	35µM*
C=CC(=O)Nc1cccc(Nc2nc(Nc3ccc(OCCOC)cc3)ncc2F)c1	9.5µM*	-7	·	·

Screens (PubChem)
